From the supplement of paper PMC10338343
± gives the standard deviation.
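Note: 1 nM active piRISC with 0.1 nM target library at 33 °C single turnover.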

The sequences below were run on MILI (PIWIL2) piRISC loaded with L1MC piRNA (26 nt) (assay: pre-steady-state target cleavage rate (min^-1); guide: L1MC piRNA 5'p-UAACUAAAUACUAUGCAAGCUGUAGG; MIWI and MILI are mouse PIWI proteins and EfPiwi is from a freshwater sponge; tags in brackets are library labels; higher = faster piRNA-guided slicing of the target). Details: auxiliary factor: 500 nM mouse GTSF1.
Method in brief: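 The pre-steady-state cleavage rate was derived from a burst-and-steady-state fit of Cleave-'n-Seq data. For these assays, 1 nM active affinity-purified piRISC loaded with a single synthetic guide was mixed with […] a transcribed, DNA-blocked target RNA library in HEPES–potassium acetate buffer at 33 °C, with or without 500 nM GTSF1 partner protein, for 0–8 or 0–960 min. Sequencing counts of uncleaved targets were normalised to depth and to weakly complementary targets, and k3 was capped at 0.0001 min^-1 after three trials were pooled.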
With UCCUCCUACUGGUUGCAUAGUAUUUAGUUA the “pre-steady-state target cleavage rate” value was 0.226 ± 0.021. UCCUGCUACAGCUUGCAUAGUUAUUUAGUUA was tested, and the “pre-steady-state target cleavage rate” value was 0.0195 ± 0.0087. UCCUGGUACAGCUUGCUUAGUUUUUAGUUA was tested, and the “pre-steady-state target cleavage rate” value was 0.0347 ± 0.011. In the case of UCCUCCUACAGCUUGCAUAGUAAUUAGUUA, the “pre-steady-state target cleavage rate” value is reported as 0.275 ± 0.022. In the case of UCCUGGAACACGAUGCAUAGUAUUUAGUUA, the “pre-steady-state target cleavage rate” value is reported as 0.14 ± 0.017. UCCUCCUAGCAGCUUGCAUAGUAUUUAGUUA was tested, and the “pre-steady-state target cleavage rate” value was 0.295 ± 0.018. For UCCUGGAUCUGCUUGCAUAGUAUAUAGUUA, the “pre-steady-state target cleavage rate” value was 0.191 ± 0.019. UCCUGGUACGGCUUGCAUAGUAUUUAGUUA was tested, and the “pre-steady-state target cleavage rate” value was 0.195 ± 0.03. For UCCUGGUACAGGUUGCAUACUAUUUAGUUA, the “pre-steady-state target cleavage rate” value was 0.111 ± 0.033. With UCCUCCUACAGCUGUGCAUAGUAUUUAGUUA the “pre-steady-state target cleavage rate” value was 0.321 ± 0.017. In the case of UCCUGGAACAUGCUUGCAUAGUAUUUAGUUA, the “pre-steady-state target cleavage rate” value is reported as 0.184 ± 0.011. In the case of UCCUGGAUCAGCUUGCAUAGUAUUUUGUUA, the “pre-steady-state target cleavage rate” value is reported as 0.144 ± 0.019. UCCUGGAUGAGCUUGGAUAGUAAUUAGUUA was tested, and the “pre-steady-state target cleavage rate” value was 0.1 ± 0.02. With UCCUCCUACAGCUUGCGUAGUAUUUAGUUA the “pre-steady-state target cleavage rate” value was 0.28 ± 0.015. UCCUGCUACAGCUUGGUUAGUAUUUAGUUA was tested, and the “pre-steady-state target cleavage rate” value was 0.262 ± 0.015. With UCCUGGAUCAGCUUGCAUAGUAUUUAGUCA the “pre-steady-state target cleavage rate” value was 0.285 ± 0.019. In the case of UCCUGGAUGUGCUUGCAUAGUACUUUAGUUA, the “pre-steady-state target cleavage rate” value is reported as 0.0231 ± 0.0092. For UCCUGCUACUGCUUGCAUAGUAUUUAGUUA, the “pre-steady-state target cleavage rate” value was 0.234 ± 0.025. UCCUCCUUGUGCUUGCAUAGUAUUUAGUUA was tested, and the “pre-steady-state target cleavage rate” value was 0.157 ± 0.012. For UCCUGGAUGUCCUUGCAUAGUAUCUAGUUA, the “pre-steady-state target cleavage rate” value was 0.12 ± 0.024. UCCUGGAUGAGCUUGCAUGGUAUUUAGUUA was tested, and the “pre-steady-state target cleavage rate” value was 0.195 ± 0.023. With UCCUGGAUGAGGAUGCAUAGUAUUUAGUUA the “pre-steady-state target cleavage rate” value was 0.103 ± 0.017. With UCCUCGUACAGCUUGCAUAGUAUAUAGUUA the “pre-steady-state target cleavage rate” value was 0.251 ± 0.02. UCCUGGAUGUGCUUGCAUAGUAUUUAGGUUA was tested, and the “pre-steady-state target cleavage rate” value was 0.102 ± 0.019. “UCCUGGAUGAGCUUGCAUAGUAUUUAGUUG [g2:g21:cont:t1G]” was tested, and the “pre-steady-state target cleavage rate” value was 0.186 ± 0.019. UCCUGGAUGUGCUUGCACAGUAUUUAGUUA was tested, and the “pre-steady-state target cleavage rate” value was 0.13 ± 0.01. With UCCUGCUUGAGCUUGCAUAGUAUUUAGUUA the “pre-steady-state target cleavage rate” value was 0.22 ± 0.019. With UCCUCGUACAGCUUGCAUACUAUUUAGUUA the “pre-steady-state target cleavage rate” value was 0.0786 ± 0.011. In the case of UCCUCCAACAGCUUGCAUAGUAUUAAGUUA, the “pre-steady-state target cleavage rate” value is reported as 0.135 ± 0.021. “UCCUGGUACAGCUUGCAUAGUAUUUAGUUU [g2:g24:cont:t1U]” was tested, and the “pre-steady-state target cleavage rate” value was 0.249 ± 0.016. In the case of UCCUCCUACAGCUUGCAAAGUAUAUAGUUA, the “pre-steady-state target cleavage rate” value is reported as 0.115 ± 0.015. UCCUCCUACAGGUUGCUUAGUAUUUAGUUA was tested, and the “pre-steady-state target cleavage rate” value was 0.237 ± 0.011. In the case of UCCUGGUACAGCUAGCAUAGUAAUUAGUUA, the “pre-steady-state target cleavage rate” value is reported as 0.236 ± 0.041. With UCCUGGAACAGCUAGCAUAGUAUUUAGUAA the “pre-steady-state target cleavage rate” value was 0.275 ± 0.03. With UCCUGCUACACGCUUGCAUAGUAUUUAGUUA the “pre-steady-state target cleavage rate” value was 0.218 ± 0.032. With UCCUGGUACAGCAUGCAUAGUAUUUAGUAA the “pre-steady-state target cleavage rate” value was 0.163 ± 0.02. For UCCUCCUACAGGUUGCAUUGUAUUUAGUUA, the “pre-steady-state target cleavage rate” value was 0.152 ± 0.012. In the case of UCCUCCUAACAGCUUGCAUAGUAUUUAGUUA, the “pre-steady-state target cleavage rate” value is reported as 0.213 ± 0.018. For UCCUGGAUCAGCUUGCAAACUAUUUAGUUA, the “pre-steady-state target cleavage rate” value was 0.0267 ± 0.0067. For UCCUGGAUGAGCUUACAUAGUAUUUAGUUA, the “pre-steady-state target cleavage rate” value was 0.153 ± 0.019.

Same assay, conditions: auxiliary factor: none (no GTSF1)
UCCUCCUACUGGUUGCAUAGUAUUUAGUUA was tested, and the “pre-steady-state target cleavage rate” value was 0.00818 ± 0.0021. In the case of UCCUGCUACAGCUUGCAUAGUUAUUUAGUUA, the “pre-steady-state target cleavage rate” value is reported as 0.00428 ± 0.0024. In the case of UCCUGGUACAGCUUGCUUAGUUUUUAGUUA, the “pre-steady-state target cleavage rate” value is reported as 0.00709 ± 0.0023. In the case of UCCUCCUACAGCUUGCAUAGUAAUUAGUUA, the “pre-steady-state target cleavage rate” value is reported as 0.00666 ± 0.0023. UCCUGGAACACGAUGCAUAGUAUUUAGUUA was tested, and the “pre-steady-state target cleavage rate” value was 0.00495 ± 0.0023. In the case of UCCUCCUAGCAGCUUGCAUAGUAUUUAGUUA, the “pre-steady-state target cleavage rate” value is reported as 0.011 ± 0.0028. UCCUGGAUCUGCUUGCAUAGUAUAUAGUUA was tested, and the “pre-steady-state target cleavage rate” value was 0.00587 ± 0.0024. UCCUGGUACGGCUUGCAUAGUAUUUAGUUA was tested, and the “pre-steady-state target cleavage rate” value was 0.0133 ± 0.0047. For UCCUGGUACAGGUUGCAUACUAUUUAGUUA, the “pre-steady-state target cleavage rate” value was 0.00543 ± 0.0028. In the case of UCCUCCUACAGCUGUGCAUAGUAUUUAGUUA, the “pre-steady-state target cleavage rate” value is reported as 0.00714 ± 0.0025. UCCUGGAACAUGCUUGCAUAGUAUUUAGUUA was tested, and the “pre-steady-state target cleavage rate” value was 0.00694 ± 0.0023. UCCUGGAUCAGCUUGCAUAGUAUUUUGUUA was tested, and the “pre-steady-state target cleavage rate” value was 0.00819 ± 0.0028. For UCCUGGAUGAGCUUGGAUAGUAAUUAGUUA, the “pre-steady-state target cleavage rate” value was 0.00311 ± 0.0026. With UCCUCCUACAGCUUGCGUAGUAUUUAGUUA the “pre-steady-state target cleavage rate” value was 0.0113 ± 0.003. UCCUGCUACAGCUUGGUUAGUAUUUAGUUA was tested, and the “pre-steady-state target cleavage rate” value was 0.0061 ± 0.002. For UCCUGGAUCAGCUUGCAUAGUAUUUAGUCA, the “pre-steady-state target cleavage rate” value was 0.0107 ± 0.0027. UCCUGGAUGUGCUUGCAUAGUACUUUAGUUA was tested, and the “pre-steady-state target cleavage rate” value was 0.00627 ± 0.0028. With UCCUGCUACUGCUUGCAUAGUAUUUAGUUA the “pre-steady-state target cleavage rate” value was 0.00705 ± 0.0018. In the case of UCCUCCUUGUGCUUGCAUAGUAUUUAGUUA, the “pre-steady-state target cleavage rate” value is reported as 0.00963 ± 0.002. In the case of UCCUGGAUGUCCUUGCAUAGUAUCUAGUUA, the “pre-steady-state target cleavage rate” value is reported as 0.00287 ± 0.0025. With UCCUGGAUGAGCUUGCAUGGUAUUUAGUUA the “pre-steady-state target cleavage rate” value was 0.017 ± 0.0046. In the case of UCCUGGAUGAGGAUGCAUAGUAUUUAGUUA, the “pre-steady-state target cleavage rate” value is reported as 0.00665 ± 0.0021. With UCCUCGUACAGCUUGCAUAGUAUAUAGUUA the “pre-steady-state target cleavage rate” value was 0.00528 ± 0.0018. For UCCUGGAUGUGCUUGCAUAGUAUUUAGGUUA, the “pre-steady-state target cleavage rate” value was 0.00588 ± 0.0033. For “UCCUGGAUGAGCUUGCAUAGUAUUUAGUUG [g2:g21:cont:t1G]”, the “pre-steady-state target cleavage rate” value was 0.00606 ± 0.0029. In the case of UCCUGGAUGUGCUUGCACAGUAUUUAGUUA, the “pre-steady-state target cleavage rate” value is reported as 0.00631 ± 0.0022. For UCCUGCUUGAGCUUGCAUAGUAUUUAGUUA, the “pre-steady-state target cleavage rate” value was 0.00599 ± 0.0022. UCCUCGUACAGCUUGCAUACUAUUUAGUUA was tested, and the “pre-steady-state target cleavage rate” value was 0.00274 ± 0.0022. With UCCUCCAACAGCUUGCAUAGUAUUAAGUUA the “pre-steady-state target cleavage rate” value was 0.0033 ± 0.0024. For “UCCUGGUACAGCUUGCAUAGUAUUUAGUUU [g2:g24:cont:t1U]”, the “pre-steady-state target cleavage rate” value was 0.0218 ± 0.0053. With UCCUCCUACAGCUUGCAAAGUAUAUAGUUA the “pre-steady-state target cleavage rate” value was 0.00276 ± 0.0025. With UCCUCCUACAGGUUGCUUAGUAUUUAGUUA the “pre-steady-state target cleavage rate” value was 0.00975 ± 0.0027. For UCCUGGUACAGCUAGCAUAGUAAUUAGUUA, the “pre-steady-state target cleavage rate” value was 0.00483 ± 0.0027. For UCCUGGAACAGCUAGCAUAGUAUUUAGUAA, the “pre-steady-state target cleavage rate” value was 0.00673 ± 0.0025. With UCCUGCUACACGCUUGCAUAGUAUUUAGUUA the “pre-steady-state target cleavage rate” value was 0.00682 ± 0.0029. With UCCUGGUACAGCAUGCAUAGUAUUUAGUAA the “pre-steady-state target cleavage rate” value was 0.00467 ± 0.0031. With UCCUCCUACAGGUUGCAUUGUAUUUAGUUA the “pre-steady-state target cleavage rate” value was 0.00725 ± 0.0019. With UCCUCCUAACAGCUUGCAUAGUAUUUAGUUA the “pre-steady-state target cleavage rate” value was 0.0084 ± 0.0021. With UCCUGGAUCAGCUUGCAAACUAUUUAGUUA the “pre-steady-state target cleavage rate” value was 0.00375 ± 0.0019. For UCCUGGAUGAGCUUACAUAGUAUUUAGUUA, the “pre-steady-state target cleavage rate” value was 0.00591 ± 0.0023.
